Measured values: PubChem BioAssay (NCATS)
Values joined by “and” are separate entries in the source; they are usually repeats but may differ in a detail not shown here. Identical values can stand only once. Inconclusive results are not listed. Active and inactive are the calls of the source. Unless noted, calls come from the whole dose curve; as a rule, active = well fitted curve in the direction sought with a large enough effect; inconclusive = small, poorly fitted or top-dose-only effect, or another doubt; inactive = no such curve, though single readings can be large; an effect the other way counts as inactive or inconclusive.

What was measured:
[1] = target: Cytochrome P450 1A2 (Homo sapiens) (UniProt P05177); assay: p450-cyp1a2 (AID 410; calls by dose curve; note: potency is the fitted concentration of half-maximal effect;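 for activity change, negative = inhibition: -100% = full effect of reference inhibitor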)
Method in brief: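 20nM CYP1A2 with 100uM Luciferin-ME (at Km) in 100mM KPO4; compound preincubated 10 min, NADPH regeneration added, 60 min at room temperature. Luciferin quantified by luminescence after detection reagent; normalized to 57 uM furafylline.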

[2] = target: Glucocorticoid receptor (Homo sapiens) (UniProt P04150); assay: GR-GFP Redistribution (AID 450;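 active = compounds whose dose series gives a full or clear partial fitted curve of increased nuclear translocation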; note: potency is the fitted concentration of half-maximal effect); details: U2OS GR-GFP nuclear translocation, laser cytometry, 2 h
[3] = target: Glucocorticoid receptor (Homo sapiens) (UniProt P04150); assay: GR-EFC Redistribution (AID 451; calls by dose curve; note: potency is the fitted concentration of half-maximal effect); details: CHO-K1 GR-EFC translocation, beta-gal luminescence, 2 h
Method in brief: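 CHO-K1 cells expressing nuclear EA and GR-ED fragments of b-gal; compounds titrated up to 46 uM final, 2 h at 37 C. GR nuclear translocation read as complemented b-gal luminescence after 1 h RT detection.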

[4] = target: Mitogen-activated protein kinase 10 (Mus musculus) (UniProt Q61831); assay: JNK3 AlphaScreen Assay (AID 530; active = well fitted curve in either direction with a large enough effect, not every such curve was filed as active;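 note: kinase came from lysate of stimulated human HepG2 cells; signal reports phosphorylation of biotinylated GST-cJun 1-79 at Ser73 with 10 µM ATP; % is set by controls: 0 for no effect and ±100 for the full control effect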)
Method in brief: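 Pre-activated (IL-1β/TNFα) JNK3 in HepG2 lysates phosphorylates biotin-GST-cJun(1-79), 10 uM ATP; anti-phospho-cJun(Ser73) AlphaScreen read at room temperature, pH 7.6 Tris buffer. Compounds pre-incubated 15 min as titrations.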

[5] = target: 3',5'-cyclic-AMP phosphodiesterase 4B (Homo sapiens) (UniProt Q07343); assay: qHTS Assay for Inhibitors of PDE-IV (AID 607; active = well fitted activation curve with a large enough effect in the main read-out, with a control signal flat, not every such curve was filed as active; note: % of control where 0% means no effect)
Method in brief: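 Live HEK293 cells with a modified cyclic nucleotide-gated (CNG) channel report intracellular cAMP via membrane-potential dye fluorescence (ex 535/em 590 nm). Endogenous PDE-IV was targeted. Compounds were tested at up to 22.9 uM final; RO 20-1724 100 uM served as control.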

[6] = target: Cytochrome P450 2C9 (Homo sapiens) (UniProt P11712); assay: qHTS Assay for Inhibitors and Substrates of Cytochrome P450 2C9 (AID 883); note: nearly all actives have a fitted effect of over 60% in size; note: potency is the fitted concentration of half-maximal effect
Method in brief: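 10nM CYP2C9 + 100uM Luciferin-H (=KM), 25mM KPO4; cpd 10 min 37C; NADPH regen, 60 min 37C; stop/detect with P450 Glo-Buffer 20 min; luminescence. Norm. to 57uM sulphaphenazole as full inhibition.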

[7] = target: Cytochrome P450 3A4 (Homo sapiens) (UniProt P08684); assay: qHTS Assay for Inhibitors and Substrates of Cytochrome P450 3A4 (AID 884); note: potency is the fitted concentration of half-maximal effect; nearly all actives have a fitted effect of over 50% in size
Method in brief: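 20 nM human CYP3A4 with 25 uM Luciferin-PPXE (at KM) in 200 mM KPO4, preincubated 10 min with compound; NADPH regeneration started a 60 min RT reaction. Luciferin detected by luminescence, normalized to 57 uM ketoconazole as full inhibition.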

[8] = target: Cytochrome P450 3A4 (Homo sapiens) (UniProt P08684); assay: qHTS Assay for Activators of Cytochrome P450 3A4 (AID 885); note: nearly all actives have a fitted effect of over 65% in size
Method in brief: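 Quantitative HTS format: compounds preincubated with 20nM human CYP3A4 and Luciferin-PPXE substrate at KM, reaction started by NADPH regeneration, stopped after 60 min, luciferase luminescence read 20 min later.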

[9] = target: Cytochrome P450 2D6 (Homo sapiens) (UniProt P10635); assay: qHTS Assay for Inhibitors and Substrates of Cytochrome P450 2D6 (AID 891); note: nearly all actives have a fitted effect of over 60% in size; note: potency is the fitted concentration of half-maximal effect
Method in brief: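 Human CYP2D6 (5 nM) with 30 uM Luciferin-ME EGE (at Km) in 100 mM KPO4, compound preincubated 10 min, then NADPH regeneration system for 60 min at room temperature. Luciferin read by luminescence; normalized to 1.43 uM quinidine.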

[10] = target: Cytochrome P450 2C19 (Homo sapiens) (UniProt P33261); assay: qHTS Assay for Inhibitors and Substrates of Cytochrome P450 2C19 (AID 899); note: nearly all actives have a fitted effect of over 60% in size; note: potency is the fitted concentration of half-maximal effect
Method in brief: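 Luminescent read-out of luciferin formed from Luciferin-H EGE (10uM, equal to KM). Enzyme 5nM in 50mM KPO4; compound added, 10 min at 37C, then NADPH regenerating system for 60 min at 37C. Full inhibition defined by 57uM ketoconazole.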

[11] = target: DNA dC->dU-editing enzyme APOBEC-3G (Homo sapiens) (UniProt Q9HC16); assay: qHTS for inhibitors of Vif-A3G interactions: Validation (AID 588379); note: 0% is about no effect
Method in brief: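 HeLa cells stably expressing Vif and A3G-eYFP, 700 cells/well, incubated overnight at 37 deg C, then exposed to compound overnight at 37 deg C. Inhibition of Vif-mediated degradation read as increased yellow fluorescence (Ex 488/Em 500-530) by laser-scanning cytometry.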

[12] = tested on: Zika virus NS2B-NS3 protease; assay: Primary screen GU AMC qHTS for Zika virus inhibitors (AID 1347154);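 note: 0% = no-inhibitor control and -100% = no-enzyme control; nearly all actives have a fitted effect of over 70% in size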
Method in brief: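 Unlinked Zika NS2B hydrophilic domain–NS3 protease complex at 25 nM in 10 mM Tris-HCl pH 8.0, 0.01% Tween 20, with an AMC peptide substrate. Fluorescence change (340/450 nm) over 15 min at room temperature, normalized to controls, fitted to 4-parameter Hill.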

[13] = target: Ubiquitin carboxyl-terminal hydrolase 1 (Homo sapiens) (UniProt O94782); assay: Inhibitors of USP1/UAF1: Pilot qHTS (AID 504865);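 note: rhodamine fluorescence freed from ubiquitin-rhodamine substrate followed over time; top concentration of the series differs between compounds; % is set by controls: 0 for no effect and ±100 for the full control effect; nearly all actives have a fitted effect of over 35% in size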
Method in brief: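 Enzyme-free wells gave the negative control, while test wells held 1nM USP1/UAF1 preincubated with compound for 15 min at room temperature. Ub-Rho at 150nM final started the reaction, and fluorescence at 480/540 nm was recorded kinetically.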

[14] = AP1 Signaling Pathway (AID 357; active = well fitted curve in either direction with a large enough effect, not every such curve was filed as active;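 note: ME-180 reporter cells stimulated with EGF at its EC50 level; % is set by controls: 0 for no effect and ±100 for the full control effect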); details: ME-180 AP-1-bla reporter, EGF-induced, beta-lactamase ratio, 5 h; at 38 µM (top of the series)
Method in brief: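 Titration-series screen for positive or negative modulators of EC50 EGF-induced signaling in ME-180 cells carrying an AP-1-driven beta-lactamase reporter. After 5 hours at 37 degrees Celsius, CCF4 460nm/530nm emission ratio gave %Activity; AC50 values derived.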

[15] = Stat Signaling Pathway (AID 446; active = well fitted curve in either direction with a large enough effect, not every such curve was filed as active;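 note: ME-180 cervical cancer cells given 40 pM IL-6 alongside compound; SIE-controlled beta-lactamase reporter measured as 460/530 nm FRET emission ratio; % is set by controls: 0 for no effect and ±100 for the full control effect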); details: ME-180 SIE beta-lactamase reporter, IL-6 stimulated, 5 h; at 38 µM (top of the series)
Method in brief: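 IL-6/STAT signaling read in ME-180 cells via an SIE beta-lactamase reporter. Stimulus was 40 pM IL-6 (its AC50) for 5 hrs, so both activation and inhibition register.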

[16] = target: Guanine nucleotide-binding protein G(i) subunit alpha-1 (Homo sapiens) (UniProt P63096); assay: qHTS Assay for Inhibitors of RGS12 GoLoco Motif Activity (Green Fluorophore) (AID 879);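 note: 0% = labeled peptide with Gαi1 and full inhibition = labeled peptide alone without protein; negative values mean loss of peptide binding seen as reduced polarization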
Method in brief: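 Fluorescence polarization assay: 50 nM Gαi1 with 10 nM FITC-labeled RGS12 GoLoco peptide in 10 mM Tris pH 7.5, 150 mM NaCl, 0.1 mM GDP, 0.05% NP40, 10 min at room temperature with compound.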

[17] = qHTS Assay for Identification of Small Molecule Antagonists for NFkB Signaling Pathway (AID 895; active = well fitted inhibition curve with a large enough effect in the signal ratio, with a control signal flat, not every such curve was filed as active; the % refers to the signal ratio; note: % is set by controls: 0 for no effect and ±100 for the full control effect)
Method in brief: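 ME-180 NFkB-bla cells (beta-lactamase under NFkB response element), plated overnight, treated with compound then 10 pM TNF alpha (about EC50) for 5 hrs at 37 C. LiveBLAzer FRET read at 460/530 nm emission, 405 nm excitation.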

[18] = target: Muscarinic acetylcholine receptor M1 (Rattus norvegicus) (UniProt P08482); assay: qHTS Assay for Antagonists of Acetylcholine Muscarinic M1 Receptor: Measurement of IP-One Response (AID 944); note: potency is the fitted concentration of half-maximal effect; nearly all actives have a fitted effect of over 75% in size
Method in brief: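 CHO cells stably expressing rat M1, pretreated 10 min with compound, then stimulated 30 min with carbachol at EC80 (200 nM) in LiCl-containing buffer pH 7.4; IP1 accumulation read by HTRF competition (665/620 nm).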

[19] = target: Pyruvate kinase PKM (Homo sapiens) (UniProt P14618); assay: qHTS Assay for Activators of Human Muscle Pyruvate Kinase (AID 954; active = well fitted curve in the direction sought with a large enough effect, not every such curve was filed as active;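 note: 0% = uninhibited enzyme and -100% = no enzyme or full thiadiazolimine inhibition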)
Method in brief: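 Enzyme was run at intermediate activity so both inhibitors and activators could be detected. ATP formed from ADP and PEP by 0.1 nM human PKM2 during a 1 h room-temperature incubation was quantified by coupled luciferase luminescence.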

[20] = target: alpha-glucosidase (Oryza sativa, rice) (UniProt Q653V4); assay: Counterscreen for Glucocerebrosidase Inhibitors: qHTS Assay for Rice alpha-Glucosidase at pH 5.0 (AID 997);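 note: 0% = full activity with enzyme and -100% = basal without enzyme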
Method in brief: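 Rice alpha-glucosidase (4 nM final) with 400 uM 4-methylumbelliferyl-alpha-D-glucopyranoside in citrate buffer pH 5.0, 20 min at room temperature, stopped at pH 10; fluorescence 365/440 nm, compounds 0.7 nM–77 uM, AC50 from Hill fits.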

[21] = target: Cytochrome P450 2D6 (Homo sapiens) (UniProt P10635); assay: Cytochrome P450 family 2 subfamily D member 6 (CYP2D6) small molecule antagonists: luciferase biochemical (cell-free) qHTS assay (AID 1645840; active = well fitted curve in the direction sought with a large enough effect in the repeat runs; an effect the other way counts as inactive or inconclusive; note: % is set by controls: 0 for no effect and ±100 for the full control effect; nearly all actives have a fitted effect of over 55% in size)
Method in brief: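 P450-Glo luminescent screen: recombinant CYP2D6 enzyme–proluciferin substrate mix preincubated with compound 10 min at room temperature, then NADPH regeneration added for 1 h at room temperature. Detection reagent added for 20 min; luciferin light read as relative luminescence units.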

[22] = target: Cytochrome P450 2C9 (Homo sapiens) (UniProt P11712); assay: Cytochrome P450 family 2 subfamily C member 9 (CYP2C9) small molecule antagonists: luciferase biochemical (cell-free) qHTS assay (AID 1645842; active = well fitted curve in the direction sought with a large enough effect in the repeat runs; an effect the other way counts as inactive or inconclusive; note: % is set by controls: 0 for no effect and ±100 for the full control effect; nearly all actives have a fitted effect of over 55% in size)
Method in brief: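 Luminescence, after 20 min with luciferin detection reagent, reflected CYP2C9 turnover during a 1 h NADPH-driven reaction at 37C. Enzyme-substrate mix contained 0.4% bovine serum albumin and was preincubated with compound 10 min at room temperature.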

Chain of Cytochrome P450 2C9 (Homo sapiens) (P11712 whole entry, looked up): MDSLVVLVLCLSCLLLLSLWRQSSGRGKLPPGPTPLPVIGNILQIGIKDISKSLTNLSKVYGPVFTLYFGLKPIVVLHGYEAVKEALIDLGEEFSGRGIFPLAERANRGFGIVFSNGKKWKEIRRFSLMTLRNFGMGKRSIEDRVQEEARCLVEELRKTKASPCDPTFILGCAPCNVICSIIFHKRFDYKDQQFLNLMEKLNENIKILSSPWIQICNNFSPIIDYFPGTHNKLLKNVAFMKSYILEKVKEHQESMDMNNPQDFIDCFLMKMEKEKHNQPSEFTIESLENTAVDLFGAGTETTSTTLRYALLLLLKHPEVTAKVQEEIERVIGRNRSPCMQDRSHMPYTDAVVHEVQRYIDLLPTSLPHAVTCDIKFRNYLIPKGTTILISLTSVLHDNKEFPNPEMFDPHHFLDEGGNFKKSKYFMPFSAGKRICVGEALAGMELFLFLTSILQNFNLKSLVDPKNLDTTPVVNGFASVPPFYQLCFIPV
Chain of DNA dC->dU-editing enzyme APOBEC-3G (Homo sapiens) (Q9HC16 whole entry, looked up): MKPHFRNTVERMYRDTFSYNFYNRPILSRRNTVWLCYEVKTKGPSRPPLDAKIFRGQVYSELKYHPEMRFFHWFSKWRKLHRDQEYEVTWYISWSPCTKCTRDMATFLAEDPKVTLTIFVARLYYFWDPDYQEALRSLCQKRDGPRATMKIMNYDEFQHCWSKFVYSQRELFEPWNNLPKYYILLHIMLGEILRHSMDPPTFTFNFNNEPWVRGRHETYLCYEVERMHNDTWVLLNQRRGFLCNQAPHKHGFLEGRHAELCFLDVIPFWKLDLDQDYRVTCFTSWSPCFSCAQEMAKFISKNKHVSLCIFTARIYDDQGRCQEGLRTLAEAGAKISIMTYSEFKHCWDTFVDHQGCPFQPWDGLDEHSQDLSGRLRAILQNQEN
Chain of Glucocorticoid receptor (Homo sapiens) (P04150 whole entry, looked up, the tested form may be a part): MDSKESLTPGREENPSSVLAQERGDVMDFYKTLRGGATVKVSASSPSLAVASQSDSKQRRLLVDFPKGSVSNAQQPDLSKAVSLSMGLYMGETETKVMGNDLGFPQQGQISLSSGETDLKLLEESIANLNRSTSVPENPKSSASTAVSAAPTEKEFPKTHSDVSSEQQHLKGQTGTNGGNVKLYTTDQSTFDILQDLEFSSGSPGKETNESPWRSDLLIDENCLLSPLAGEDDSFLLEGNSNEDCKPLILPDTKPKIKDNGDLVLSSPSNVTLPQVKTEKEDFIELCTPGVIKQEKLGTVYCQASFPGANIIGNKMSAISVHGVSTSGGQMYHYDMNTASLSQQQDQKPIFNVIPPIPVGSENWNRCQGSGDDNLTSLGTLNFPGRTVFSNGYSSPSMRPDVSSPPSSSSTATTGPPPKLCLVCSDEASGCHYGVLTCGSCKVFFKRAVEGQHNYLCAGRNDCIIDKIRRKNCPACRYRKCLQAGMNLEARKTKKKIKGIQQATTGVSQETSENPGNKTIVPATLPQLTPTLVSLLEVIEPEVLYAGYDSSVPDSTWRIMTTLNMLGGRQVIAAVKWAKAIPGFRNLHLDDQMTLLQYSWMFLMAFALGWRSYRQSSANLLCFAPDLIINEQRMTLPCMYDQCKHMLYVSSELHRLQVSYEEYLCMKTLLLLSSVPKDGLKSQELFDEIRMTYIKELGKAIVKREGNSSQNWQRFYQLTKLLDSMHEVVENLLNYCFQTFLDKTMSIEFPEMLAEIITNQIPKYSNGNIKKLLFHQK
Chain of Ubiquitin carboxyl-terminal hydrolase 1 (Homo sapiens) (O94782 whole entry, looked up): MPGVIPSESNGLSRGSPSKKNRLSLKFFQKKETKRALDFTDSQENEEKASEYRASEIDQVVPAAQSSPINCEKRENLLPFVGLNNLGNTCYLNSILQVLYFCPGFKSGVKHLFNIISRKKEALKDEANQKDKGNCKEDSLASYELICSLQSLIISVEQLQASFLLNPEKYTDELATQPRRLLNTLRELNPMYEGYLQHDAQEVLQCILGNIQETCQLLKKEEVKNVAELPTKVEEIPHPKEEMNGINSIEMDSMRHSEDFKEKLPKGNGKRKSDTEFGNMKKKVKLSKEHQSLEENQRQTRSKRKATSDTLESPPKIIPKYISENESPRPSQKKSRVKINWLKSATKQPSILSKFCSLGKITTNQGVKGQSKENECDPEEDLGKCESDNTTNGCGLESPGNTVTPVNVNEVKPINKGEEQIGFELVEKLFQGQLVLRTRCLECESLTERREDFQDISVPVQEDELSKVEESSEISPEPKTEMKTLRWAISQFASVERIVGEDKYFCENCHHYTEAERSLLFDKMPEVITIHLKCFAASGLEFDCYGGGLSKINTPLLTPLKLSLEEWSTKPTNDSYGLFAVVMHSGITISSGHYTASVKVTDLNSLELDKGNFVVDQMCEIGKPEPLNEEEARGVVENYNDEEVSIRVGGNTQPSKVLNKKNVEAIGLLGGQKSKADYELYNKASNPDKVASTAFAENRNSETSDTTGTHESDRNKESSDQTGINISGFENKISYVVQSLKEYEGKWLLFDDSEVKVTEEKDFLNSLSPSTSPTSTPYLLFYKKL
Chain of Cytochrome P450 2C19 (Homo sapiens) (P33261 whole entry, looked up): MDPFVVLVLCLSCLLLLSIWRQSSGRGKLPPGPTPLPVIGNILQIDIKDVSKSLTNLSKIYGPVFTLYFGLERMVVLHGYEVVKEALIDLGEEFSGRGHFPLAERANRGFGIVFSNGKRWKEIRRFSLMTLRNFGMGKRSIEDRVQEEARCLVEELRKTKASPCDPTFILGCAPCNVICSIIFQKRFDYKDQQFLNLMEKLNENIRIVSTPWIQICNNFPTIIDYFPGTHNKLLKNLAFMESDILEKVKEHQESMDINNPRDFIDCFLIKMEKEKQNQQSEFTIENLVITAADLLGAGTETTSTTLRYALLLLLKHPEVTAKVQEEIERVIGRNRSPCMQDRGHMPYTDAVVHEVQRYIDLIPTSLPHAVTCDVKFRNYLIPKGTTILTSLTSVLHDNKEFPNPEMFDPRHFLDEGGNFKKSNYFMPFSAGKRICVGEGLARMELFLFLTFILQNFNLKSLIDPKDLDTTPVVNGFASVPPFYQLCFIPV
Chain of Cytochrome P450 1A2 (Homo sapiens) (P05177 whole entry, looked up): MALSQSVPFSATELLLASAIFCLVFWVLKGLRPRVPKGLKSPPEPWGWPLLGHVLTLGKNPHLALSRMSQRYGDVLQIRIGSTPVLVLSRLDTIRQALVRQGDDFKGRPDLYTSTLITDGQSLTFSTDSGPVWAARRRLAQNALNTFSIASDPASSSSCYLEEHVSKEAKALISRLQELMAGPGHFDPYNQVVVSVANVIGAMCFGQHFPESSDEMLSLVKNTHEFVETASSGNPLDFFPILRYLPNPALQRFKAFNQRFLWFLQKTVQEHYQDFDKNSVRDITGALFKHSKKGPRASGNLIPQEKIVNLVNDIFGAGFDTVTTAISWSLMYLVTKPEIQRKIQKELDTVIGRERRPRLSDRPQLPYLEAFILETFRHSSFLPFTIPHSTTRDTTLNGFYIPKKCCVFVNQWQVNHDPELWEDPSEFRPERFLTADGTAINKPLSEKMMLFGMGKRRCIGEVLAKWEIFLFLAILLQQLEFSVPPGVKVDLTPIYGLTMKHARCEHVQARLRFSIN
Chain of Cytochrome P450 2D6 (Homo sapiens) (P10635 whole entry, looked up): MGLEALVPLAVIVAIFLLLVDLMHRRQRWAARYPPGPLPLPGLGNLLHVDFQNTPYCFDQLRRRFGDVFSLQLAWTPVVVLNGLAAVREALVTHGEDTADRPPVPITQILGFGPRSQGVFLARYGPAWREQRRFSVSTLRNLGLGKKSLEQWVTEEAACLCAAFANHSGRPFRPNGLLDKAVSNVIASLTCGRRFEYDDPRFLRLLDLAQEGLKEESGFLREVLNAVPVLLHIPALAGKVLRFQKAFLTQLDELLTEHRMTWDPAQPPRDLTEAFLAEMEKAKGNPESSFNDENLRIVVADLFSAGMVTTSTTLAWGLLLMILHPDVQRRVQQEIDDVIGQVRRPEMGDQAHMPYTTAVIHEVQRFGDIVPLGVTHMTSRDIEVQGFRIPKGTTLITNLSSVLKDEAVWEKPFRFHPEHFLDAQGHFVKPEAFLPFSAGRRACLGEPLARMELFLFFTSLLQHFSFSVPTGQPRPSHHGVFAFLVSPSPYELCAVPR
Chain of 3',5'-cyclic-AMP phosphodiesterase 4B (Homo sapiens) (Q07343 whole entry, looked up): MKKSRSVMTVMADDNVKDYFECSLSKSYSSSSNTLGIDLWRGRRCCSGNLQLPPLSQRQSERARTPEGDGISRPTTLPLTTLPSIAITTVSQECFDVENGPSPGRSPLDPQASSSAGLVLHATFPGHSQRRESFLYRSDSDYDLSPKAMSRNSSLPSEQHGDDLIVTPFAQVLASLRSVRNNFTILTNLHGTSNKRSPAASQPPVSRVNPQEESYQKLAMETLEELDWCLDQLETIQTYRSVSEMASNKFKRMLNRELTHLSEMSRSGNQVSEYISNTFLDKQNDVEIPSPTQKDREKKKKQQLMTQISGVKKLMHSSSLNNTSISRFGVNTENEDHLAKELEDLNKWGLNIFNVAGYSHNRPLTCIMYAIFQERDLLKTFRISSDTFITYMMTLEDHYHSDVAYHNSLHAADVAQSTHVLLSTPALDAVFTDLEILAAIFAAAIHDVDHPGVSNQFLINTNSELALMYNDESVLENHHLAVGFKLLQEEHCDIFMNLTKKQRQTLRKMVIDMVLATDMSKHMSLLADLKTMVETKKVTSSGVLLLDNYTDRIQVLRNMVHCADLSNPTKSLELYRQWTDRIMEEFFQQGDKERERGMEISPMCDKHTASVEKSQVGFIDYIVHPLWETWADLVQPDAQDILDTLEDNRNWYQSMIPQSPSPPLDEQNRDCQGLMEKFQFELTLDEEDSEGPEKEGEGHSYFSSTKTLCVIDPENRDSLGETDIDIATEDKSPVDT

Cc1ccc(C(=O)Cn2c3c(sc2=N)CCCC3)cc1
inactive: Potency [2] > 46 µM | Potency [3] > 46 µM | Potency [4] | Potency [5] | Potency [6] | Potency [8] | Potency [9] | Potency [10] | Potency [11] | Potency [12]
active: Potency [1] 1 µM | Potency [7] 6.31 µM

Clc1cccc(C=NC=Nc2cccc(Cl)c2)c1
active: Potency [1] 0.631 µM
inactive: Potency [2] > 46 µM | Potency [3] > 46 µM | Potency [13] | Potency [11] | Potency [12]

CN(CCc1ccc(Cl)c(Cl)c1)C[C@@H](O)COc1ccc(NS(C)(=O)=O)cc1
inactive: Potency [3] > 46 µM | Potency [4] | Potency [5] | Potency [8] | Potency [11] | Potency [12]
active: Potency [1] 15.8 µM | Potency [6] 2.51 µM | Potency [10] 2 µM

CS(=O)(=O)c1ccc(-c2cc(Br)sc2-c2ccc(F)cc2)cc1
active: Potency [1] 0.398 µM | Potency [6] 0.794 µM
inactive: Potency [2] > 46 µM | Potency [4] | Potency [8] | Potency [11] | Potency [12]

N#C[C@H](Cc1ccc(O)cc1)c1ccc(O)cc1
inactive: Potency [4] | Potency [5] | Potency [8] | Potency [13] | Potency [11] | Potency [12]
active: Potency [1] 12.6 µM

c1ccc2nc(C3=NCCN3)cnc2c1
inactive: Potency [2] > 46 µM | Potency [3] > 46 µM | Potency [4] | Potency [13] | Potency [11] | Potency [12]
active: Potency [1] 0.398 µM

COc1cccc(OC)c1OCCNC[C@@H]1COc2ccccc2O1
active: Potency [1] 12.6 µM and 25.1 µM | Potency [7] 2 µM and 2.51 µM | Potency [9] 0.251 µM | Potency [10] 0.794 µM | Potency [18] 17.8 µM
inactive: activity change, negative = inhibition [14] -5.1% | activity, negative = inhibition [15] 9.55% | Potency [2] > 46 µM | Potency [3] > 46 µM | Potency [4] | outcome [16] | Potency [8] | Potency [17] | outcome [19] | outcome [20] | Potency [11] | Potency [12]

CCCCCCCCC(=O)NCc1cc(OC)c(O)cc1I
inactive: Potency [2] > 46 µM | Potency [3] > 46 µM | Potency [4] | Potency [8] | Potency [11] | Potency [12]
active: Potency [1] 12.6 µM | Potency [7] 3.16 µM

CN(CC[C@@H](Oc1ccc(-c2ccccc2)cc1)c1ccc(F)cc1)CC(=O)O
active: Potency [6] 2.51 µM | Potency [10] 6.31 µM
inactive: Potency [1] | Potency [2] > 46 µM | Potency [3] > 46 µM | Potency [4] | Potency [11] | Potency [12] | Potency [21] | Potency [22]
